This is part of a sample that, as a whole, favours compounds with a hit. Of some 83,000 tested, about 20% had one in any assay.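 Method: cells in 96-well plates; compound added at one concentration; 48 h incubation; percent growth measured; values under 10 scored active.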 Values without a mark were called inactive. Active and inactive are the calls of the source.
Columns and labels:
Assay in all cases: NCI-60 one-dose screen, 48 h (100 = growth as untreated, 0 = no growth, -100 = all killed)
Details in all cases: 10 µM unless noted
NCI-H23 lung = test system: NCI-H23 lung
NCI-H226 lung = test system: NCI-H226 lung
NCI-H322M lung = test system: NCI-H322M lung
HOP-62 NSCLC = test system: HOP-62 NSCLC
NCI-H460 lung = test system: NCI-H460 lung
HOP-92 NSCLC = test system: HOP-92 NSCLC
NCI-H522 lung = test system: NCI-H522 lung
A549/ATCC NSCLC = test system: A549/ATCC NSCLC
786-0 renal = test system: 786-0 renal
COLO 205 colon = test system: COLO 205 colon

Row | Structure (SMILES) | growth (NCI-H23 lung) | growth (NCI-H226 lung) | growth (NCI-H322M lung) | growth (HOP-62 NSCLC) | growth (NCI-H460 lung) | growth (HOP-92 NSCLC) | growth (NCI-H522 lung) | growth (A549/ATCC NSCLC) | growth (786-0 renal) | growth (COLO 205 colon)
1 | Cn1cc(-c2nc(-c3c[nH]c4ccncc34)cs2)c2cc(F)ccc21 | -55.9% (active) | 57.9% | -75% (active) | -85.6% (active) | -70.5% (active) | -89.5% (active) | -66.1% (active) | -79.6% (active) | -92.5% (active) | -74.1% (active)
2 | CCOC(=O)c1ccc2c(c1)[n+](=O)c(C(C)=O)c(C(F)(F)F)n2[O-] | -16.9% (active) | 41.2% | 94.4% | 25.5% | -50.7% (active) | -29.9% (active) | -83.8% (active) | 19.2% | 11.4% | -78.3% (active)
3 | Nc1nc(=O)n([C@H]2CC=C(CO)O2)cc1F | 98.5% | 99.6% | 95.9% | 99.1% | 98.4% | 101% | 80.7% | 89.7% | 102% | 107%
4 | COc1cc(/C=C/C(=O)c2ccc(-n3cc(CN4CCN(c5cc6c(cc5F)c(=O)c(C(=O)O)cn6C5CC5)CC4)nn3)cc2)cc(OC)c1OC | 77.6% | 74.8% | 88.8% | 85.4% | 85.9% | 88% | 88% | 90.5% | 72.2% | 112%
5 | O=C(O)CCCN1C(=O)CSC1=S | 104% | 111% | 100% | 103% | 101% | 103% | 93.3% | 105% | 102% | 120%
6 | C=C(C)[C@@H]1CC[C@]2(COC(=O)c3cccnc3)CC[C@]3(C)[C@H](CC[C@@H]4[C@@]5(C)CCCN(C(=O)c6cccnc6)C(C)(C)[C@@H]5CC[C@]43C)[C@@H]12 | 42.6% | 42.1% | 65.6% | 61% | 17.7% | 32.9% | 34.3% | 29.3% | 45.1% | 27.9%
7 | CN1CCN(Cc2ccc(NC(=O)c3cncc(C#Cc4c(N)ncc5cc(F)ccc45)c3)cc2C(F)(F)F)CC1 | -39.5% (active) | 22.2% | 40.5% | 45.1% | -19.8% (active) | -14.2% (active) | 34.4% | 45% | -94% (active) | -20.5% (active)
8 | NCCCCCNc1noc(Cc2c[nH]c3cc(Br)ccc23)n1 | 30.9% | 61% | 33.4% | 21.6% | 12.8% | 19.7% | -38.3% (active) | 24.6% | 43.2% | -0.719% (active)
9 | CCCNNC(=O)c1ccc(CNC(=O)/C=C/c2ccccc2)cc1 | 50.3% [2.5 µM] | 73.4% [2.5 µM] | 34.5% [2.5 µM] | 20.3% [2.5 µM] | 40.2% [2.5 µM] | 25.6% [2.5 µM] | 38.3% [2.5 µM] | 34.8% [2.5 µM] | 33.1% [2.5 µM] | -16.5% [2.5 µM] (active)
10 | CCOC(=O)C#Cc1c(CC(=O)OCC)nnn1[C@H]1O[C@@H](CO)[C@@H]2OC(C)(C)O[C@@H]21 | 95.3% | 93.8% | 93.9% | 101% | 104% | 75.1% | -57.6% (active) | 75.9% | 83.9% | -40.3% (active)
11 | CCCCC1=C(Br)C(=O)c2ncccc2C1=O | 95% | 97.8% | 100% | 91.3% | 105% | 46.2% | 74.3% | 94.8% | 93.3% | -6.16% (active)
12 | CN(Cc1ccccc1)c1nc(Cl)c(C2CC(c3ccc(Cl)cc3)=NN2c2cc(Cl)cc(Cl)c2)s1 (stereo not given) | 94.3% | 102% | 102% | 91.6% | 106% | 91.6% | 91.3% | 95% | 93.8% | 105%
13 | O=C1OCC2=C1C(c1cccc(F)c1)c1cc3c(cc1N2CCO)CCC3 (stereo not given) | 24.7% | 39.6% | 40.9% | 26.2% | 6.75% (active) | 58.5% | 11.6% | 17.3% | 32.3% | -25.6% (active)
14 | FC(F)(F)c1cccc(-c2nnn(Cc3cc(-c4cccc(Cl)c4)no3)n2)c1 | 102% | 101% | 111% | 108% | 103% | 100% | 99.6% | 100% | 105% | 112%
15 | CS(=O)(=O)c1cccc(Nc2ncc3cc(-c4ccccc4Cl)ccc3n2)c1 | 26.7% | 31.1% | 26.8% | 15.3% | 5.47% (active) | -1.06% (active) | -44.3% (active) | 13.8% | 12.2% | -8.05% (active)
16 | O=c1[nH]c(CN2CCN(c3ccccc3)CC2)nc2c(Br)cc(Br)cc12 | 98.4% | 93.4% | 112% | 101% | 100% | 131% | 103% | 101% | 103% | 104%
17 | CCCC1Cc2cc(-n3nc(C)c4c3CC(C)(C)CC4=O)cc(NC3CCC(O)CC3)c2C(=O)N1 (stereo not given) | 34.5% | 47.7% | 50.5% | 40.1% | 18% | -0.467% (active) | 39.1% | 31.6% | 49.9% | 14%
18 | O=C(CSc1nc(-c2ccccc2)cn1-c1ccc(Cl)cc1)c1ccc([N+](=O)[O-])cc1 | 78.5% | 84.7% | 89% | 96.2% | 79.5% | 87.5% | 70.5% | 86.8% | 90.3% | 96.1%
19 | Cc1nn(C)c2ncnc(Nc3ccccc3Br)c12 | 101% | 96.3% | 106% | 101% | 106% | 104% | 98.7% | 99.3% | 97.8% | 119%
20 | CC/C(=C(/c1ccc(Cl)cc1)c1ccc(OCCN2CCCC2)cc1)c1ccccc1 | 62% | 93.9% | 93.4% | 99% | 12.3% | 57.5% | 83% | 43.5% | 43.6% | -25.3% (active)
21 | COc1cc2c(c(OC)c1OC)C(=O)CC(c1cccc(C(=O)Nc3ccc(Br)cc3)c1)O2 (stereo not given) | 60.3% | 37.6% | 59.9% | 86% | 78.8% | -8.2% (active) | 48.5% | 78.8% | 71.8% | 81.7%
22 | CN(C)C(=S)NN=C(c1ccccn1)c1ccccn1 | 38.5% | 24.6% | 11.5% | 26% | 0.166% (active) | 64.7% | 13.7% | 12.9% | 14.6% | 38%
23 | O=C(Nc1ccc(Oc2cccc(F)c2)c(Cl)c1)c1cnccn1 | 44.9% | 61.8% | 46.3% | 42.4% | 22.1% | 51.5% | 22.3% | 39.1% | 46.5% | 15.5%
24 | CCN1C(=O)N(CC)C2C1NN=c1s/c(=C\c3ccccc3)c(=O)n12 (stereo not given) | 25.6% | 59.1% | 42.6% | 38.2% | 4.35% (active) | 27.3% | -8.72% (active) | 7.65% (active) | 25.1% | -2.49% (active)

— PubChem BioAssay (NCI)
